Experimental data reported in article PMC7862700, “An all-to-all approach to the identification of sequence-specific readers for epigenetic DNA modifications on cytosine”.

Legend:
Assay in all cases: DAPPL (digital affinity profiling via proximity ligation, sequencing); 10 mM Tris-HCl pH 7.5, 50 mM NaCl, 1 mM DTT, 4% glycerol, room temperature, 30 min; GST-TFs on glutathione beads, 16-mer random dsDNA library, 0.1% formaldehyde crosslink after washing; high values mean tight binding
Conditions in all cases: protein: recombinant; tags: N-terminal GST; dsDNA, one strand shown
ELK1 = target: T1, ELK1 (Homo sapiens, UniProt P19419 1-428)
T1 sequence: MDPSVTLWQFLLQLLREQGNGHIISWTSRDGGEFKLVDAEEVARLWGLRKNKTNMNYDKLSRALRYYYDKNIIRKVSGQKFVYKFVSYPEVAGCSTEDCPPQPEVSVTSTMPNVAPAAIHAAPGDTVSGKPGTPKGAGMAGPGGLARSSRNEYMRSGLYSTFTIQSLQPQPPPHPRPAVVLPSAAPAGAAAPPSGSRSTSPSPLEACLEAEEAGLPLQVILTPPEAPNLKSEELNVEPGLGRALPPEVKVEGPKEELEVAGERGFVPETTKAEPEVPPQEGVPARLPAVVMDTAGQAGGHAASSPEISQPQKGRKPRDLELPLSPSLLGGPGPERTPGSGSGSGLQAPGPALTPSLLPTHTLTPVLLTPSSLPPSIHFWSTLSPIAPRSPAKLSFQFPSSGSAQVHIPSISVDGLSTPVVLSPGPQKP
Summary of the method: (§1)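 A tag-only sample was pooled with DNA-barcoded human transcription factors that had been expressed in yeast as GST fusions and captured on glutathione beads. The pools were incubated for 30 min at room temperature with 200 nmole of a random double-stranded 16-mer DNA library in Tris/NaCl/DTT/glycerol buffer, then washed, crosslinked with 0.1% formaldehyde, proximity-ligated (BsaI/T4 ligase, 1 h, 37 °C), PCR-amplified and sequenced on an Illumina NextSeq500. Binding signal is each hexamer's read frequency for a factor divided by its frequency for the tag-only sample.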

GABPA = target: T2, GABPA (Homo sapiens, UniProt Q06546 1-454)
T2 sequence: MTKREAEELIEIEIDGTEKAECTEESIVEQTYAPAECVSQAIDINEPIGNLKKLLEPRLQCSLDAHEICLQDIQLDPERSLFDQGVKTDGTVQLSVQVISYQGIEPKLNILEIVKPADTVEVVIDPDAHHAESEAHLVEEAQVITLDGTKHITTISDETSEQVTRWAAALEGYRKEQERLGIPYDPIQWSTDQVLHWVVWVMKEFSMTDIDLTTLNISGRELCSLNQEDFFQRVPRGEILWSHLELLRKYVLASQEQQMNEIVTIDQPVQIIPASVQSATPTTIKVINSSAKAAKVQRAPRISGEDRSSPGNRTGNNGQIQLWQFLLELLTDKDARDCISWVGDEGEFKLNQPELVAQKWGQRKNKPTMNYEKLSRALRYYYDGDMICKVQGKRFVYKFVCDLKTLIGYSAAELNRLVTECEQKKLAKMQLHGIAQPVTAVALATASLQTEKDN
Summary of the method: as §1

ERG = target: T3, ERG (Homo sapiens, UniProt P11308 1-479)
T3 sequence: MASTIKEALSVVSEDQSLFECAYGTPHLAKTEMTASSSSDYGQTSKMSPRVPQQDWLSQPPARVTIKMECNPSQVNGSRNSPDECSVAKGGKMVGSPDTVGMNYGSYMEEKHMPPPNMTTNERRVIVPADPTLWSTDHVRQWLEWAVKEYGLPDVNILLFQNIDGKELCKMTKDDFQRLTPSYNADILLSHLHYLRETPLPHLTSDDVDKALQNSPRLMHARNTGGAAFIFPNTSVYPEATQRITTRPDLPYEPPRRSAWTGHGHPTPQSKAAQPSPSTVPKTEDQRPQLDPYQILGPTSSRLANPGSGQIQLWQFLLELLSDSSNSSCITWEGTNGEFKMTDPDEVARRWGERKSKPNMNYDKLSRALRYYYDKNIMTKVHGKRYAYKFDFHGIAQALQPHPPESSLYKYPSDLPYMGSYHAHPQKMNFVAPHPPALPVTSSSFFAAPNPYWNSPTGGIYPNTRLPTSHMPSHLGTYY
Summary of the method: as §1

ELF1 = ELF1 (Homo sapiens, UniProt P32519 1-619)
Summary of the method: as §1

EHF = target: T4, EHF (Homo sapiens, UniProt Q9NZC4 1-300)
T4 sequence: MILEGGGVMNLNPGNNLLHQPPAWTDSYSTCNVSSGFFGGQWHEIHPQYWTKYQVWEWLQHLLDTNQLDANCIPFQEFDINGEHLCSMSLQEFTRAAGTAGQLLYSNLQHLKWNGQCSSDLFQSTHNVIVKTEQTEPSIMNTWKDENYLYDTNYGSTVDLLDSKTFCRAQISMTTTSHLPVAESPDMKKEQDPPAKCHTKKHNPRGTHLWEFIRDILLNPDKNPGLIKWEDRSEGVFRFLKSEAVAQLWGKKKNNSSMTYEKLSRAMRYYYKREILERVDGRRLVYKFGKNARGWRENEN
Summary of the method: as §1

SPIB = SPIB (Homo sapiens, UniProt Q01892 1-262)
Summary of the method: as §1

FEV = target: T5, FEV (Homo sapiens, UniProt Q99581 1-238)
T5 sequence: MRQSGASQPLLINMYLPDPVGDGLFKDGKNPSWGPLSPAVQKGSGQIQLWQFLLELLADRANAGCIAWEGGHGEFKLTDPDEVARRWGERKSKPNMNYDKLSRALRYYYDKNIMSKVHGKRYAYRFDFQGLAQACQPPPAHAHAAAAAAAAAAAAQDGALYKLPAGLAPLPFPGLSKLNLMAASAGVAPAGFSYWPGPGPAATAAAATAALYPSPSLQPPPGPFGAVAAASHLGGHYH
Summary of the method: as §1

ETV5 = ETV5 (Homo sapiens, UniProt P41161 1-510)
Summary of the method: as §1

Chain of ETV5 (P41161 whole entry): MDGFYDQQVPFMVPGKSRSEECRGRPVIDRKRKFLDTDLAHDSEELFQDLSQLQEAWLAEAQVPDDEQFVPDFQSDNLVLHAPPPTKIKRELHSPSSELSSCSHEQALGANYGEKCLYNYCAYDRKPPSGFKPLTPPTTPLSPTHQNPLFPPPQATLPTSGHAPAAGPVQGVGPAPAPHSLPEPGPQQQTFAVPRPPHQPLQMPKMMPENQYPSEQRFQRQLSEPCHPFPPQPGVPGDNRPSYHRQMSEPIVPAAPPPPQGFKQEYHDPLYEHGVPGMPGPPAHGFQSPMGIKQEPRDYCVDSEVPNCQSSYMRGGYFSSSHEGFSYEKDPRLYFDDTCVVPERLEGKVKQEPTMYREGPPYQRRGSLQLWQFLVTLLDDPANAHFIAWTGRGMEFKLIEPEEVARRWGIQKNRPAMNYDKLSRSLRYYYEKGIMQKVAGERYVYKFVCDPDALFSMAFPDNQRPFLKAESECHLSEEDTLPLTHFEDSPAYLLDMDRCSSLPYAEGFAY
Chain of SPIB (Q01892 whole entry): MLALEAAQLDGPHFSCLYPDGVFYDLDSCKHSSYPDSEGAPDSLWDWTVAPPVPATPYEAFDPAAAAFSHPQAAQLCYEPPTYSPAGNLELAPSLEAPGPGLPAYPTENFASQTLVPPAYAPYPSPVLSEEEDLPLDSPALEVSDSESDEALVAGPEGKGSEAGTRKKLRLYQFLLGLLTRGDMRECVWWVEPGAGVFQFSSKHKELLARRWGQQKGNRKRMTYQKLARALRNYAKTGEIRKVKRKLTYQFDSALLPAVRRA
Chain of ELF1 (P32519 whole entry): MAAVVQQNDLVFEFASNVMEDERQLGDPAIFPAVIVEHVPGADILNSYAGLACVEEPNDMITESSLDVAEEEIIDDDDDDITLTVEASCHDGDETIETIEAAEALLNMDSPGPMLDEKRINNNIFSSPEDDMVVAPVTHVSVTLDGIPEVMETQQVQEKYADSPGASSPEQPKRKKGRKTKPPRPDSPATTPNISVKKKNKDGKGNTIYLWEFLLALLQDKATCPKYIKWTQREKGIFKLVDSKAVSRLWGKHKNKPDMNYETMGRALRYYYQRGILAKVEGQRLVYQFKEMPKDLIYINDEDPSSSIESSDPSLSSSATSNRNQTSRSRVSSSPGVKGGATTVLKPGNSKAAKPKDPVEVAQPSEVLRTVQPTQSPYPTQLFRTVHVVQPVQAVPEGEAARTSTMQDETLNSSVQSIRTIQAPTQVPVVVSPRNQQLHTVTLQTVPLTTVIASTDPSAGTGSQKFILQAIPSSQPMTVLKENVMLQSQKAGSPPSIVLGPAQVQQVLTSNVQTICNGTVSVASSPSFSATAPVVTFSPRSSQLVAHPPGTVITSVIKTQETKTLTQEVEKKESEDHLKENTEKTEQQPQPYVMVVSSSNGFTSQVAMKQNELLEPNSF

GCCCAA was tested, and the binding signal (ELK1) was 1.08 fold enrichment (6-mer frequency, TF over GST control), the binding signal (GABPA) was 1.14 fold enrichment (6-mer frequency, TF over GST control) and the binding signal (ERG) was 1.06 fold enrichment (6-mer frequency, TF over GST control). The binding signal (ELF1) was 1.09 fold enrichment (6-mer frequency, TF over GST control), the binding signal (EHF) was 1 fold enrichment (6-mer frequency, TF over GST control) and the binding signal (SPIB) was 1.06 fold enrichment (6-mer frequency, TF over GST control). For the same sequence, the binding signal (FEV) was 1.11 fold enrichment (6-mer frequency, TF over GST control) and the binding signal (ETV5) was 1.1 fold enrichment (6-mer frequency, TF over GST control).
